# Results as given in PubChem BioAssay AID504843 (Broad Institute, 2011).
# Hit rate of the full screen: of about 1,200 compounds, about 360 (30%) were called active. The list is a sample of the results. Measured potencies and affinities stand elsewhere. Unmarked numbers belong to inactive results. No rule for the calls is given here.
# Assay: bacterial growth inhibition, dose response, counter-screen, BacTiter-Glo luminescence, cherry-picked samples (AID 504843);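 also: 0% = median of sample compound wells and -100% = antibiotic control wells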
# Settings: BacTiter-Glo ATP luminescence; series mostly up to 15 µM; activity change, negative = inhibition: at the top concentration
row,Compound,"activity change, negative = inhibition [%]"
1,CCOc1ccc(N(CC(=O)NCc2ccc(OC)cc2)S(=O)(=O)c2c(C)[nH]c(=O)[nH]c2=O)cc1,14.2
2,CN1CCc2c(sc3nc(SCC(=O)N4CCOCC4)nc(N)c23)C1,12.1
3,Cc1cc(C)c(C#N)c(Oc2ccccc2Br)n1,-1.47
4,Cc1nnc(Nc2ccc(Cl)c(C(F)(F)F)c2)[nH]c1=O,2.24
5,CC(/C=N/NC(=O)c1n[nH]c2c1CCC2)=C\c1ccccc1,-2.7
6,CCCN=C1N(CC)C[C@@H]2[C@@H]3C(=O)N(C)C(=O)[C@@H]3[C@](Cc3ccccc3)(C(=O)OC)N12,18.6
7,O=C(CCCc1nc2ccccc2s1)NC1CCOC1=O (stereo unspecified),8.2
8,Cc1cccc(NC(=O)CN(c2ccc(F)cc2)S(C)(=O)=O)c1,14.4
9,Cc1cccc(CS(=O)(=O)c2ncc(Cl)c(C(=O)Nc3nnc(C(C)C)s3)n2)c1,-5.68
10,O=C(C[C@H]1C[C@H](C(=O)N2CCOCC2)[C@@]2(CCC3CCCC3)c3[nH]c4cc(-c5ccco5)ccc4c3CCN2C1=O)NCCCn1ccnc1,-7.23
11,CC(=O)Nc1ccc(/C=N/N2CCCCC2)cc1,-9.51
12,Cc1ccc(/C=C2/C(=N)N3N=C(CC(=O)N4CCCC4)SC3=NC2=O)o1,1.5
13,C=CCN1C(=O)c2ccc(C(=O)N3CCC(C(N)=O)CC3)cc2C1=O,-16.8
14,CC(NC(=O)c1ccc([N+](=O)[O-])o1)C12CC3CC(CC(C3)C1)C2 (stereo unspecified),22.9
15,CC(C)N1CCc2c(sc(NC(=O)c3ccc(S(=O)(=O)N4CCc5ccccc54)cc3)c2C(N)=O)C1,-10.4
16,Cc1ccc2nc(C(=O)O)c(C(=O)O)nc2c1,-2.68
17,NC(=O)Cn1c(-c2nonc2N)nc2ccccc21,14.1
18,CC(C)c1nn2c(=O)cc(CSc3ccccc3NC(=O)c3ccccc3F)nc2s1,-10.6
19,CC(=O)c1ccc(NC(=O)CSc2nnc(C3CC3)n2C2CC2)cc1,-7.46
20,COc1ccc(-n2c(Cc3cccn3C)nnc2SCC(=O)NCc2ccc(F)cc2)cc1,-10.8
21,Cc1ccc2cc(CCNC(=O)C(=O)c3c(C)[nH]c4ccccc34)c(=O)[nH]c2c1,-3.49
22,O=C(/C=C/c1ccccc1)Nc1cc(S(=O)(=O)N2CCOCC2)ccc1N1CCCC1,-3.5
23,O=C(Nc1ccc(F)cc1)Nc1cc(S(=O)(=O)N2CCOCC2)ccc1N1CCCC1,4.61
24,CC(Sc1ccsc1[N+](=O)[O-])C(=O)N1CCN(c2ccccn2)CC1 (stereo unspecified),-3.67
25,Nc1ccn(CC(=O)N2CCN(c3ccccn3)CC2)c(=O)n1,-4.25
26,COC(CNc1ncnc2sc(-c3ccccc3)cc12)OC,-3.03

row,Compound,"activity change, negative = inhibition [%]"
1,Cc1cccc(-c2nnc(-c3cccc(NC(=O)Cc4cccs4)c3)o2)c1,9.27
2,O=C(CSc1nnc(-c2cccnc2)o1)Nc1ccc(Cl)cc1,-0.908
3,CSc1cccc(NC(=O)CN(C)S(=O)(=O)c2cnc[nH]2)c1,-5.56
4,C[C@H](NC(=O)c1nc[nH]c1C(=O)NCCCCCNC(=O)OC(C)(C)C)c1ccccc1,-1.97
5,CC1CCN(C(=O)c2[nH]cnc2C(=O)N[C@@H](C)C(=O)OC(C)(C)C)CC1,12.1
6,CCCCCCCN(c1ccccc1)[C@@H]1C[C@H]2CCCC(=O)N3CC[C@@H](C1)[C@@H]23,14.7
7,CCOC(=O)c1c(C)[nH]c(C(=O)N(C)Cc2cccc(OC)c2OC)c1C,1.41
8,O=C1CN2C(=Nc3ccc(Br)cc3C2c2ccccc2)CCN1 (stereo unspecified),-8.09
9,CC[C@H]1OC(=O)[C@H](C)[C@@H](O[C@H]2C[C@@](C)(OC)[C@@H](O)[C@H](C)O2)[C@H](C)[C@@H](O[C@@H]2O[C@H](C)C[C@H](N(C)C)[C@H]2O)[C@](C)(O)C[C@@H](C)CN(C)[C@H](C)[C@@H](O)[C@]1(C)O,3.48
10,O=[N+]([O-])c1ccc(/C=N/n2c(CO)nc3ccccc32)s1,8.29
11,Cc1nn(-c2ccccc2)c2nc3c(cc12)C(=O)CCC3,-3.6
12,O=C(CN1CCC(n2nnc3cc(F)ccc32)CC1)NCc1ccco1,19.3
13,Nc1nc2n(n1)C(c1cccc(Br)c1)CC(c1ccccc1)N2 (stereo unspecified),16.8
14,Nc1ccccc1S(=O)(=O)NC1=NCCCCC1,-0.169
15,CCOc1ccc(-c2c(C(=O)N/N=C/c3c[nH]c4ccccc34)nnn2-c2nonc2N)cc1,-17.8
16,Cc1ccc(NC(=O)NCc2ccccn2)cc1Cl,5.48
17,Cc1ccc(NC(=O)c2ncn(CCCNCc3ccccn3)n2)cc1C,11.9
18,COc1ccc(CN2CCN(C(=O)C3CCC(CNS(=O)(=O)c4ccccc4)CC3)CC2)c(OC)c1OC (stereo unspecified),-7.46
19,Cc1nc2ncnn2c(C)c1CCC(=O)N1CCCCC1,-5.84
20,COc1ccc(Nc2cc(C)nc3nc(C)nn23)c(OC)c1,-1.6
21,O=C(Cn1cc([N+](=O)[O-])cn1)N1CCN(c2ccccc2)CC1,-8.94
22,CSc1ccc(NC(=O)N2CCN(c3nc4ccccc4s3)CC2)cc1,11.1
23,COCCC1CCCCN1C(=O)c1cccc(OC2CCN(S(C)(=O)=O)CC2)c1 (stereo unspecified),5.98
24,CCN1CCN(CCCNc2ncnc3nc[nH]c23)CC1,-22.4
25,C1=C(CCNc2ncnc3c2cnn3-c2ccccc2)CCCC1,9.72
26,COc1ccc(-c2c(-c3cc(OC)cc(OC)c3)n(C)c3ccc(-c4ccc(S(N)(=O)=O)cc4)cc23)cc1,4.16

row,Compound,"activity change, negative = inhibition [%]"
1,CC(C)c1ccc(C(=O)CN2C(=O)NC3(CCc4ccccc43)C2=O)cc1 (stereo unspecified),23.7
2,Cc1nc(Cl)c(C(=O)NCc2ccccc2)c(C)c1Cl,-15
3,C#CCOCCOCCOCCNc1nc(N2CCN(C(=O)Cn3cc(CC(C)O)nn3)CC2)nc(N2CCN(C(=O)[C@H](CCCCN)n3cc(CCCC)nn3)CC2)n1 (stereo partly specified),17.3
4,O=C(C1CCCO1)N1CCN(c2c3c(nc4cc(-c5ccc(F)cc5)nn24)CCC3)CC1 (stereo unspecified),-10.4
5,Nc1nc(CN2CCCCC2)cs1,-6.99
6,Nc1nc(NCC2CCCO2)nc(Nc2cccc(Cl)c2)c1[N+](=O)[O-] (stereo unspecified),-11.3
7,O=C(NCc1ccccc1)C(=O)NCC1OCCN1S(=O)(=O)c1ccc([N+](=O)[O-])cc1 (stereo unspecified),-9.98
8,COC(=O)c1ccc(Cl)cc1NC(=O)/C=C/c1ccc(C)o1,-1.54
9,CC(NC(=O)c1ccc([N+](=O)[O-])cc1[N+](=O)[O-])c1ccc(-c2ccccc2)cc1 (stereo unspecified),-11.2
10,O=C(Cn1nc(C(F)(F)F)c2c1CCCC2)NCc1ccco1,13.5
11,O=C(Nc1ccc(F)cc1)C1CC(=O)N(Cc2ccco2)C1 (stereo unspecified),-1.25
12,CN(Cc1cn[nH]c1-c1ccc(-c2ccccc2)cc1)CC1CCOCC1,3.47
13,COc1ccc2c(c1)c1c3n2CCN(C)C3=NCC1,7.69
14,CC(C)C(C(=O)NC1CCCC1)N(CC1CCCO1)C(=O)CNS(=O)(=O)c1ccccc1 (stereo unspecified),12.5
15,CCCCC(=O)N(c1ccc(C)c(C)c1)C1C=CS(=O)(=O)C1 (stereo unspecified),-16.1
16,COc1ccccc1N(CC(=O)NC1CCCC1)C(=O)c1csnn1,-23.1
17,COc1cc(CNc2ccc3[nH]c(=O)[nH]c3c2)ccc1OCC(=O)NC(C)(C)C,-22.4
18,Cc1nc2ccccn2c1/C(O)=C1\C(=O)C(=O)N(CCN(C)C)C1c1ccco1 (stereo unspecified),10.2
19,CCN(C[C@H]1N[C@@](Cc2ccccc2)(C(=O)OC)[C@H]2C(=O)N(C)C(=O)[C@@H]12)C(C)=O,11.5
20,CCOCCOc1nc2c(c(=O)n(C)c(=O)n2C)n1Cc1ccc(C)cc1,11.6
21,CCc1cccc2c1NC(=O)C2(O)N1CCCC(C)C1 (stereo unspecified),-12.5
22,CCOC(=O)c1ccccc1NC(=S)N1CC(C)CC(C)C1 (stereo unspecified),-8.99
23,COc1ccc(/C=C/C(=O)Nc2ccccc2C(=O)O)cc1OC,0.824
24,CC1(C)CC(=O)c2cc3c(nc2C1)CC(C)(C)CC3=O,-9.4
25,CC(C)NC(=O)CN1CCN(C(=O)c2ccc3oc(CCCc4ccccc4)nc3c2)CC1,-4.91
26,Cc1nn(C)c(C)c1S(=O)(=O)N(CC(=O)NCCCN1CCC(C)CC1)c1ccc(C(C)C)cc1,-6.13

row,Compound,"activity change, negative = inhibition [%]"
1,O=C(CN(Cc1ccccc1Cl)C(=O)CNS(=O)(=O)c1ccc(F)cc1)NCC1CCCO1 (stereo unspecified),4.69
2,O=C(CSc1ncnc2ccccc12)NCc1ccco1,-2.79
3,COc1ccccc1N1CCN(C(=O)CSc2nnc(NC(=O)C(C)C)s2)CC1,-8.54
4,Cc1ccc(Cn2c(=O)oc3ccccc32)cc1,13.9
5,Cc1cccc(NC(=S)N/N=C/c2c[nH]c3ccccc23)c1,6.24
6,CC1CCCN(C(=O)c2nn(C)c3c2CSc2ccccc2-3)C1 (stereo unspecified),-0.156
7,CCCC(=O)NC1=C(C#N)C2(CCCC2)Cc2ccccc21,10.7
8,O=C(NCCNC(=O)c1ccccc1F)c1ccccn1,-8.38
9,COc1ccccc1NC(=O)NCCCCc1ccccc1,4.63
10,COc1ccccc1NC(=S)NC1CC2CCC1C2 (stereo unspecified),9.45
11,Cc1cc(C)n2nc(SCC(=O)N3CCN(c4ccccc4)CC3)nc2n1,15.8
12,O=C(CN1CCN(c2ccccc2)CC1)N1N=CCC1c1ccccc1 (stereo unspecified),1.93
13,CCCSc1nnc(CNS(=O)(=O)c2ccc(C)cc2)n1C,6.19
14,COC(=O)[C@H](CC(C)C)N(Cc1ccccc1)S(=O)(=O)N(Cc1ccccc1)[C@@H](CC(C)C)C(=O)OC,6.02
15,CCN(CC)S(=O)(=O)c1ccc(OC)c(NC(=O)c2ccc(=O)[nH]c2)c1,-9.57
16,Nc1cc(S(=O)(=O)C(F)(F)F)ccc1C(=O)O,-21.2
17,N#Cc1cccc(Nc2c3c(nc4ccccc24)CCCC3)c1,12.8
18,CC(=O)c1ccccc1OCC(O)CN1CCN(C(c2ccccc2)c2ccccc2)CC1 (stereo unspecified),4.45
19,O=C1c2cccc3cccc(c23)C(=O)N1CC1CCN(CC(O)COc2ccc3ccccc3c2)CC1 (stereo unspecified),1.01
20,Cc1cc(C)c(C#N)c(SCS(=O)c2ccc(C(C)(C)C)cc2)n1 (stereo unspecified),-2.71
21,C#CCNC(=O)C1=C[C@H](c2csc3ccccc23)[C@@H](CCCO)[C@H](OCC)O1,-8.78
22,CN(C/C=C/c1ccccc1[N+](=O)[O-])Cc1ccccc1,21.6
23,O=S(=O)(c1cc(Cl)cc(Cl)c1O)N1CCC2(CC1)OCCO2,12.8
